From the supplement of paper PMC9694430

Each compound was assayed on LOC_OS01G10900-cb004 (assay: thermal shift delta Tm vs DMSO control; higher = stronger stabilization (binding)). Conditions: 12.5 µM; protein concentration 2 µM.
Method in brief: (§1)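 The melting temperature shift given here is a triplicate mean, measured against protein that received only DMSO. Melting temperatures came from Boltzmann fits of differential scanning fluorimetry data on E. coli-expressed, purified rice kinase domain constructs. Each 19.5 μl well contained 2 μM kinase, 100 mM potassium phosphate pH 7.5, 150 mM NaCl, 10% glycerol, 5 × SYPRO Orange and compound in DMSO. Plates were scanned from 25°C to 95°C at 0.05°C/s.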

SMILES	thermal shift delta Tm [°C]
CCn1c(=O)c(-c2ccc(-c3cncs3)cc2Cl)cc2cnc(Nc3ccc(N4CCN(C)CC4)cc3)nc21	0.42
Cc1ccc(CNc2ncnc3ccc(-c4ccc(CO)o4)cc23)o1	0.39
COc1ccc(C(=O)Nc2sc3c(c2C(N)=O)CCCC3)cc1OC	0.36
COc1cc2c(Oc3ccc4[nH]c(C)cc4c3F)ncnc2cc1OCCCN1CCCC1 [Cediranib (AZD2171)]	0.21
CNC(=O)c1cccc(-c2ccc3c(N4CCOC[C@@H]4C)nc(N4CCOC[C@@H]4C)nc3n2)c1 [Vistusertib (AZD2014)]	0.09
Cc1ccc(C(=O)Nc2ccc(CN3CCN(C)CC3)c(C(F)(F)F)c2)cc1C#Cc1cnc2[nH]ncc2c1 [GZD824 Dimesylate]	5.49
Cc1ccccc1-n1c(Cn2nc(-c3cccc(O)c3)c3c(N)ncnc32)nc2cccc(C)c2c1=O	0.02
Cc1nc(Nc2cnn(C3CCNCC3)c2)nc2c1N(C)C(=O)c1cc3ccccc3cc1N2C	-0.09
O=C1NCCc2[nH]c(-c3ccncc3)cc21	0.12
Cc1nc2c(-c3cnc(N)nc3)nc(N3CCOCC3)nc2n1C(C)C	0.35
O=C(Nc1nc2cccc(-c3ccc(CN4CCS(=O)(=O)CC4)cc3)n2n1)C1CC1 [Filgotinib (GLPG0634)]	0.17
Fc1ccc2[nH]ccc2c1-c1nc(N2CCOCC2)c2sc(CN3CCN(CC4CC4)CC3)cc2n1	2.96
CCOC(=O)c1cnc2ccc(-c3cncc(NS(=O)(=O)c4ccccc4)c3)cn12	1.17
CCOc1cn(-c2ccc(F)cc2C)nc1C(=O)Nc1ccc(Oc2ccnc3cc(OC)c(OC)cc23)c(F)c1	0.01
COc1ncc(-c2ccc3nccc(-c4ccnnc4)c3c2)cc1NS(=O)(=O)c1ccc(F)cc1F	0.23
C=CC(=O)Nc1ccc(CN2C(=O)N(c3cc(OC)cc(OC)c3)Cc3cnc(Nc4ccc(N5CCN(C)CC5)cc4)nc32)cc1	4.79
COc1ccc(S(=O)(=O)N(C(C)=O)c2ccccc2/C=C/c2cc[n+]([O-])cc2)cc1	0.77
CNC(=O)c1ccccc1Nc1nc(Nc2ccc(N3CCOCC3)cc2OC)ncc1Cl	1.53
O=C(O)c1ccc2c(c1)nc(Nc1cccc(Cl)c1)c1ccncc12 [Silmitasertib (CX-4945)]	1.54

SMILES	thermal shift delta Tm [°C]
N#Cc1ccc2[nH]c(O)c(-c3ccc(CN4CCOCC4)cn3)c2c1	0.41
CN1CCC(COc2cnc(-c3cccc(Cn4nc(-c5cccc(C#N)c5)ccc4=O)c3)nc2)CC1	0.17
C[C@@H]1CN(CC(=O)Nc2ccc3c(c2)Cc2cccc(-c4cc(=O)cc(N5CCOCC5)o4)c2S3)C[C@H](C)O1	0.85
COc1cc(N2CCN(C)CC2)ccc1Nc1nccc(-c2cn(C)c3cnccc23)n1	1.77
COc1ccc(S(=O)(=O)N(CCO)c2ccccc2CN(C)C/C=C/c2ccc(Cl)cc2)cc1 [KN-93 Phosphate]	0.7
COc1cc2ncnc(Nc3cccc(Cl)c3)c2cc1OC [AG-1478 (Tyrphostin AG-1478)]	0.65
C=C[C@@](C)(/C=C/c1ccc(O)cc1)CCC=C(C)C [Bakuchiol]	1.06
Cc1nc2ccc(-n3ncc(C(=O)c4cc5ccccc5[nH]4)c3N)cc2[nH]1	0.9
CC(C)NC(=O)C1CCC(n2c(NC(=O)c3ccc(F)cc3)nc3ccc(CN4CCC(C(C)(C)O)CC4)cc32)CC1 (centres undefined) [Belizatinib (TSR-011)]	1.75
CN(C[C@@H]1COCCO1)S(=O)(=O)Nc1ccc2ccc3ncc(-c4cnn(C)c4)cc3c(=O)c2c1	1.59
Cn1cc(/C=C2\C(=O)Nc3cccnc32)c2ccccc21	1.42
COc1cc(OC)c(C=C2C(=O)Nc3ccccc32)c(OC)c1	1.24
COc1ccc(/C=C/C(=O)C2(C(=O)/C=C/c3ccc(OC)c(OC)c3)CCCCC2)cc1OC	1.18
N#C/C(=C(/N)Sc1ccc(N)cc1)c1ccccc1C(F)(F)F	0.32
CNC(=O)CN1CCC(Oc2cc3c(Nc4cccc(Cl)c4F)ncnc3cc2OC)CC1 [Sapitinib (AZD8931)]	0.42
CCS(=O)(=O)N1CCN(c2ccc(Nc3ncc(C(N)=O)c(NC4CC4)n3)cc2)CC1	1.08
O=C1NC(=O)C(=Cc2ccc(-c3ccc(F)cc3)o2)S1 (stereo in doubt)	0.58
C[C@@H](N)c1ccc(C(=O)Nc2ccnc3[nH]ccc23)cc1	0.32

These compounds were tested on LOC_OS01G13800-cb001 in the same assay as above. Conditions: 12.5 µM; protein concentration 2 µM.
Method in brief: as §1

SMILES	thermal shift delta Tm [°C]
CCn1c(=O)c(-c2ccc(-c3cncs3)cc2Cl)cc2cnc(Nc3ccc(N4CCN(C)CC4)cc3)nc21	0.34
Cc1ccc(CNc2ncnc3ccc(-c4ccc(CO)o4)cc23)o1	-0.33
COc1ccc(C(=O)Nc2sc3c(c2C(N)=O)CCCC3)cc1OC	0.6
COc1cc2c(Oc3ccc4[nH]c(C)cc4c3F)ncnc2cc1OCCCN1CCCC1 [Cediranib (AZD2171)]	0.33
CNC(=O)c1cccc(-c2ccc3c(N4CCOC[C@@H]4C)nc(N4CCOC[C@@H]4C)nc3n2)c1 [Vistusertib (AZD2014)]	0.05
Cc1ccc(C(=O)Nc2ccc(CN3CCN(C)CC3)c(C(F)(F)F)c2)cc1C#Cc1cnc2[nH]ncc2c1 [GZD824 Dimesylate]	-0.24
Cc1ccccc1-n1c(Cn2nc(-c3cccc(O)c3)c3c(N)ncnc32)nc2cccc(C)c2c1=O	-0.2
Cc1nc(Nc2cnn(C3CCNCC3)c2)nc2c1N(C)C(=O)c1cc3ccccc3cc1N2C	0.39
O=C1NCCc2[nH]c(-c3ccncc3)cc21	0.78
Cc1nc2c(-c3cnc(N)nc3)nc(N3CCOCC3)nc2n1C(C)C	0.04
O=C(Nc1nc2cccc(-c3ccc(CN4CCS(=O)(=O)CC4)cc3)n2n1)C1CC1 [Filgotinib (GLPG0634)]	0.3
Fc1ccc2[nH]ccc2c1-c1nc(N2CCOCC2)c2sc(CN3CCN(CC4CC4)CC3)cc2n1	-0.36
CCOC(=O)c1cnc2ccc(-c3cncc(NS(=O)(=O)c4ccccc4)c3)cn12	0.29
CCOc1cn(-c2ccc(F)cc2C)nc1C(=O)Nc1ccc(Oc2ccnc3cc(OC)c(OC)cc23)c(F)c1	-0.07
COc1ncc(-c2ccc3nccc(-c4ccnnc4)c3c2)cc1NS(=O)(=O)c1ccc(F)cc1F	0.27
C=CC(=O)Nc1ccc(CN2C(=O)N(c3cc(OC)cc(OC)c3)Cc3cnc(Nc4ccc(N5CCN(C)CC5)cc4)nc32)cc1	0.56
COc1ccc(S(=O)(=O)N(C(C)=O)c2ccccc2/C=C/c2cc[n+]([O-])cc2)cc1	0.64
CNC(=O)c1ccccc1Nc1nc(Nc2ccc(N3CCOCC3)cc2OC)ncc1Cl	-0.3
O=C(O)c1ccc2c(c1)nc(Nc1cccc(Cl)c1)c1ccncc12 [Silmitasertib (CX-4945)]	0.77

SMILES	thermal shift delta Tm [°C]
N#Cc1ccc2[nH]c(O)c(-c3ccc(CN4CCOCC4)cn3)c2c1	-0.53
CN1CCC(COc2cnc(-c3cccc(Cn4nc(-c5cccc(C#N)c5)ccc4=O)c3)nc2)CC1	-0.5
C[C@@H]1CN(CC(=O)Nc2ccc3c(c2)Cc2cccc(-c4cc(=O)cc(N5CCOCC5)o4)c2S3)C[C@H](C)O1	0.28
COc1cc(N2CCN(C)CC2)ccc1Nc1nccc(-c2cn(C)c3cnccc23)n1	0.56
COc1ccc(S(=O)(=O)N(CCO)c2ccccc2CN(C)C/C=C/c2ccc(Cl)cc2)cc1 [KN-93 Phosphate]	-0.08
COc1cc2ncnc(Nc3cccc(Cl)c3)c2cc1OC [AG-1478 (Tyrphostin AG-1478)]	0.5
C=C[C@@](C)(/C=C/c1ccc(O)cc1)CCC=C(C)C [Bakuchiol]	0.03
Cc1nc2ccc(-n3ncc(C(=O)c4cc5ccccc5[nH]4)c3N)cc2[nH]1	0
CC(C)NC(=O)C1CCC(n2c(NC(=O)c3ccc(F)cc3)nc3ccc(CN4CCC(C(C)(C)O)CC4)cc32)CC1 (centres undefined) [Belizatinib (TSR-011)]	-0.36
CN(C[C@@H]1COCCO1)S(=O)(=O)Nc1ccc2ccc3ncc(-c4cnn(C)c4)cc3c(=O)c2c1	-0.75
Cn1cc(/C=C2\C(=O)Nc3cccnc32)c2ccccc21	-0.51
COc1cc(OC)c(C=C2C(=O)Nc3ccccc32)c(OC)c1	0.46
COc1ccc(/C=C/C(=O)C2(C(=O)/C=C/c3ccc(OC)c(OC)c3)CCCCC2)cc1OC	0.16
N#C/C(=C(/N)Sc1ccc(N)cc1)c1ccccc1C(F)(F)F	0.3
CNC(=O)CN1CCC(Oc2cc3c(Nc4cccc(Cl)c4F)ncnc3cc2OC)CC1 [Sapitinib (AZD8931)]	-0.22
CCS(=O)(=O)N1CCN(c2ccc(Nc3ncc(C(N)=O)c(NC4CC4)n3)cc2)CC1	0.55
O=C1NC(=O)C(=Cc2ccc(-c3ccc(F)cc3)o2)S1 (stereo in doubt)	0.53
C[C@@H](N)c1ccc(C(=O)Nc2ccnc3[nH]ccc23)cc1	0.63
